Assay in all cases: yeast three-hybrid, YBZ-1, SC-Leu-His + 0.5 mM 3-AT, 4 days
Settings in all cases: tags: N-Gal4 AD-HA kept; label: inside an RPR1-promoter hybrid RNA with tandem MS2 sites; ssRNA

In experiment [1] the target is PUM1 PUF domain R3-GYF (Homo sapiens, UniProt Q14671 828-1176, C935G;R936Y;Q939F). Summed up: (§1)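 A centromeric plasmid in strain YBZ-1 co-expressed Pumilio-1 PUF domain libraries, randomized at the three base-contacting residues of each repeat, with matching RNA elements; the strain carries a LexA–MS2 coat fusion and a HIS3 reporter. After four days on SC-Leu (input) or SC-Leu-His + 0.5 mM 3-AT (selection), the repeat regions were PCR-amplified and Illumina-sequenced. The interaction score is the log change in variant frequency from input to selection, using log2 and a pseudocount of 1 where absent.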

Experiment [2] has as its target PUM1 PUF domain R5-MRG (Homo sapiens, UniProt Q14671 828-1176, C1007M;Q1011G). Summed up:
as §1

Experiment [3] concerns the target PUM1 PUF domain R3-YRF (Homo sapiens, UniProt Q14671 828-1176, C935Y;Q939F). In short, it runs like this:
as §1

The target in experiment [4] is PUM1 PUF domain R5-KRE (Homo sapiens, UniProt Q14671 828-1176, C1007K;Q1011E). In short, it runs like this: as §1
PUM1 PUF domain R5-KRE, sequence (Q14671 828-1176 C1007K/Q1011E): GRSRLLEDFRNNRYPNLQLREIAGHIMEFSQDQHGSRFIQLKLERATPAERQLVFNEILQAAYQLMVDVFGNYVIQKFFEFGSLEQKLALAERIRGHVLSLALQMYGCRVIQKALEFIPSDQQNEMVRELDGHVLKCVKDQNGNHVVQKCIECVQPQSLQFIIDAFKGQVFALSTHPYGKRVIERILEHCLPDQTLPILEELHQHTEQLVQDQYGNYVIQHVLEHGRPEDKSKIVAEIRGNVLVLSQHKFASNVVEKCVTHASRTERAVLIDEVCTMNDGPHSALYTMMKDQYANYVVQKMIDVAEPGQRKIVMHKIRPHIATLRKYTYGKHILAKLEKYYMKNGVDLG
Experiment [5] deals with PUM1 PUF domain R5-KSW (Homo sapiens, UniProt Q14671 828-1176, C1007K;R1008S;Q1011W). In short, it runs like this: as §1
PUM1 PUF domain R5-KSW, sequence (Q14671 828-1176 C1007K/R1008S/Q1011W): as the sequence (Q14671 828-1176 C1007K/Q1011E) above, with R181S, E184W counted along it
The target in experiment [6] is PUM1 PUF domain R7-ERQ (Homo sapiens, UniProt Q14671 828-1176, S1079E;N1080R;E1083Q). In short, it runs like this: as §1
PUM1 PUF domain R7-ERQ, sequence (Q14671 828-1176 S1079E/N1080R/E1083Q): as the sequence (Q14671 828-1176 C1007K/Q1011E) above, with K180C, E184Q, S252E, N253R, E256Q counted along it
Experiment [7] has as its target PUM1 PUF domain R4-NRR (Homo sapiens, UniProt Q14671 828-1176, H972R;Q975R). Summed up:
as §1

The target of experiment [8] is PUM1 PUF domain R3-RQE (Homo sapiens, UniProt Q14671 828-1176, C935R;R936Q;Q939E). Summed up:
as §1

The target of experiment [9] is PUM1 PUF domain R3-RQP (Homo sapiens, UniProt Q14671 828-1176, C935R;R936Q;Q939P). In short, it runs like this:
as §1

The target in experiment [10] is PUM1 PUF domain R8-YYK (Homo sapiens, UniProt Q14671 828-1176, N1122Y;Q1126K). Summed up:
as §1

“GGCUAGAACUAGUGGAUCCCCCGGCGCCCGGCGGCUCGAGCCCGGGUAAGUGUAAAUAGUCUGCAUGCCGCCGGGCGCCAUGCCUGCAGGUCGACUCUAGAAAACAUG”: the binding signal is 5.74 log2 enrichment (interaction score) in experiment [1], 0.66 log2 enrichment (interaction score) in experiment [2] and 1.16 log2 enrichment (interaction score) in experiment [3].
As for “GGCUAGAACUAGUGGAUCCCCCGGCGCCCGGCGGCUCGAGCCCGGGUAAGUGUCAAUAGUCUGCAUGCCGCCGGGCGCCAUGCCUGCAGGUCGACUCUAGAAAACAUG”, the figures for the binding signal in experiment [4], in experiment [2] and in [5] were 2.98 log2 enrichment (interaction score), 0.97 log2 enrichment (interaction score) and 2.82 log2 enrichment (interaction score), respectively.
In the case of “GGCUAGAACUAGUGGAUCCCCCGGCGCCCGGCGGCUCGAGCCCGGGUAAGUCUAAAUAGUCUGCAUGCCGCCGGGCGCCAUGCCUGCAGGUCGACUCUAGAAAACAUG”, the binding signal in experiment [6] was 2.6 log2 enrichment (interaction score).
With “GGCUAGAACUAGUGGAUCCCCCGGCGCCCGGCGGCUCGAGCCCGGGUAAGUGUACAUAGUCUGCAUGCCGCCGGGCGCCAUGCCUGCAGGUCGACUCUAGAAAACAUG”, the binding signal in experiment [7] is 3.57 log2 enrichment (interaction score).
Turning to “GGCUAGAACUAGUGGAUCCCCCGGCGCCCGGCGGCUCGAGCCCGGGUAAGUGUUAAUAGUCUGCAUGCCGCCGGGCGCCAUGCCUGCAGGUCGACUCUAGAAAACAUG”, the binding signal in [2] was 3.12 log2 enrichment (interaction score).
With “GGCUAGAACUAGUGGAUCCCCCGGCGCCCGGCGGCUCGAGCCCGGGUAAGUGUAAGUAGUCUGCAUGCCGCCGGGCGCCAUGCCUGCAGGUCGACUCUAGAAAACAUG”, the binding signal in [3] was 5.65 log2 enrichment (interaction score).
Regarding “GGCUAGAACUAGUGGAUCCCCCGGCGCCCGGCGGCUCGAGCCCGGGUAAGUGUAAUUAGUCUGCAUGCCGCCGGGCGCCAUGCCUGCAGGUCGACUCUAGAAAACAUG”, the binding signal is 2.81 log2 enrichment (interaction score) in experiment [8] and 3.85 log2 enrichment (interaction score) in experiment [9].
As for “GGCUAGAACUAGUGGAUCCCCCGGCGCCCGGCGGCUCGAGCCCGGGUAAGUGUAUAUAGUCUGCAUGCCGCCGGGCGCCAUGCCUGCAGGUCGACUCUAGAAAACAUG”, the binding signal in experiment [7] is 1.51 log2 enrichment (interaction score).
Turning to “GGCUAGAACUAGUGGAUCCCCCGGCGCCCGGCGGCUCGAGCCCGGGUAAGCGUAAAUAGUCUGCAUGCCGCCGGGCGCCAUGCCUGCAGGUCGACUCUAGAAAACAUG”, the binding signal in experiment [10] is 4.78 log2 enrichment (interaction score).

Values taken from PMC8384837, “Expanding the binding specificity for RNA recognition by a PUF domain”.
